# Measurements taken from PubChem BioAssay (NCATS).
# Inconclusive results are not listed. Where a call stands in place of a potency, no number is given. The source made the active and inactive calls. Calls come from the whole dose curve; as a rule, active = well fitted inhibition curve with a large enough effect; inconclusive = small, poorly fitted or top-dose-only effect; inactive = no such curve, though single readings can be large or run the other way.
# Target: Retinaldehyde dehydrogenase 3 (Homo sapiens) (UniProt P47895)
# Test: qHTS for Inhibitors of the Aldehyde Dehydrogenase Family (ALDH1A3) Primary screen (AID 2061315)
# Conditions: ALDH inhibition qHTS; series mostly up to 56 µM
row,SMILES,Potency
1,CC1CCC2(OC1)OC1CC3C4CC=C5CC(O)CC(O[C@@H]6OC[C@@H](O)[C@H](O)[C@H]6O)C5(C)C4CCC3(C)C1(O)C2C (stereo partly drawn),inactive
2,C=CC(C)(O)CCC1C(C)(O)CCC2C(C)(C)CCCC21C (stereo not drawn),inactive
3,C=C(C)C1CCC2(C(=O)OC3OC(COC4OC(CO)C(O)C(O)C4O)C(OC4OC(C)C(O)C(O)C4O)C(O)C3O)CCC3(C(=O)O)C(CCC4C5(C)CCC(=O)C(C)(C)C5CCC43C)C12 (stereo not drawn),inactive
